# The sample as a whole holds a higher share of hits than the screen did.
# Tb PYK inh: inhibitors of Trypanosoma brucei pyruvate kinase; TbPYK enzyme, Kinase-Glo Plus ATP luminescence, 45 min; Potency, µM (highest dose often 76.8 µM), usual class: inhibitors; actives 0.12% (n = 410,000); Q57TT1; also: nearly all actives have a fitted effect of over 50% in size
#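 Glycolytic pyruvate kinase of T. brucei was incubated with substrate, test compound and 130 uM ADP for 45 minutes at room temperature. Luminescent Kinase-Glo Plus signal was measured after 10 minutes.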
# RE007 growth inh: less growth of the S. pombe RE007 Vpr strain; Potency, µM (titrated, usually from 92.2 µM), hits mostly inhibitors; S. pombe RE007 Vpr strain, BacTiter-Glo ATP luminescence, 24 h; actives 0.21% (n = 360,000); active = well fitted falling curve with a large enough effect; inconclusive = small, poorly fitted or top-dose-only effect; inactive = no such curve, though single readings can be large or run the other way; also: nearly all actives have a fitted effect of over 50% in size
#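 Fission yeast RE007 carrying one integrated HIV-1 vpr copy, seeded at OD 0.01 in PMG+AL medium with 23 nL pinned compound. Grown 24 h at 30 degrees; viability read by BacTiter-Glo luminescence after 5 min.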
# Giardia FBPA inh: Giardia lamblia aldolase inhibition; A8B2U2; purified Giardia FBPA; Potency, µM (doses to about 59.6 µM), most hits filed as inhibitors; actives 0.71% (n = 290,000); also: nearly all actives have a fitted effect of over 55% in size
# Target sequence (A8B2U2 whole entry, looked up): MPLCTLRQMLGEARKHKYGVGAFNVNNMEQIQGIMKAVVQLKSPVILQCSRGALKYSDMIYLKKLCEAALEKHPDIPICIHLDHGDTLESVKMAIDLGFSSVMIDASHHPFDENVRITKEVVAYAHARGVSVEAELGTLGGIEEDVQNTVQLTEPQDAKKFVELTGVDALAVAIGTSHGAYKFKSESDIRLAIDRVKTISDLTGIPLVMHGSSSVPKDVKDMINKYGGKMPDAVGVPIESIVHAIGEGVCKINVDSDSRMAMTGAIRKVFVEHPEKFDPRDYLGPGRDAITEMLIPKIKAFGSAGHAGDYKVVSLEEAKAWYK
#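 40 nM FBPA preincubated 10 min at RT with compound (up to 57.5 uM final), then substrate plus GAPDH/TPI/NAD/arsenate coupling and diaphorase/resazurin added. Fluorescence read after 20 min at RT, 525/598 nm.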
# LmPK inhibitor: LmPK (Leishmania mexicana) enzyme inhibition; Q27686; purified LmPK, Kinase-Glo ATP luminescence, 1 h; Potency, µM (doses to about 57.5 µM), hits mostly inhibitors; actives 0.37% (n = 290,000); AID 1721
#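 Pyruvate kinase activity monitored as ATP production (luciferase luminescence). Conditions: 0.1 nM enzyme, 0.5 mM PEP, 0.1 mM ADP, 1 h, RT; normalized against uninhibited and no-enzyme wells.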
# CHX counter: counter-screen hit for Shiga toxin inhibitors, cycloheximide; cell reporter, cycloheximide protein synthesis inhibition counterscreen; max response, %; actives 12% (n = 300,000); AID 2314; in the data active = max response mostly above about 13%, no sharp cut-off; inactive = mostly below about 14%; also: read at 38.3 µM for the half of the compounds with a filed dose
# Shiga inhibitor: blocks Shiga toxin action in Vero cells; Vero cells, Shiga toxin protein synthesis inhibition reporter; inhibition, % at 38.7 µM; actives 9.2% (n = 290,000); AID 2315; in the data active = inhibition mostly above about 28%, no sharp cut-off; inactive = mostly below about 43%
# A number is an active result; – = inactive; ? = inconclusive; · = no result given; [ ] = remark or other dose. Unless noted, calls follow the shape of the dose curve; as a rule, active = well fitted curve in the direction sought with a large enough effect; inconclusive = small, poorly fitted or top-dose-only effect, or another doubt; inactive = no such curve, though single readings can be large; an effect the other way counts as inactive or inconclusive.
SMILES,Tb PYK inh,RE007 growth inh,Giardia FBPA inh,LmPK inhibitor,CHX counter,Shiga inhibitor
CC(C)c1ccc(NC(=O)COc2ccccn2)cc1,–,–,–,–,45.1,84.0
Clc1ccc(-c2nnn3c2nc(NC2CCCCC2)c2ccccc23)cc1,–,·,·,·,·,·
N/C(=N\OC(=O)CCCOc1ccccc1)c1ccncc1,–,–,–,–,–,–
Cc1ccc(N2CC(C(=O)Nc3ccc4c(c3)OCCO4)CC2=O)cc1C (centres undefined),–,–,–,–,–,52.8
CC(CNC(=O)COC(=O)c1cccnc1Cl)c1ccccc1 (centres undefined),–,–,·,·,·,·
O=C(OCCN1C(=O)c2ccccc2C1=O)c1ccccc1,–,–,–,–,23.8,–
COC(=O)c1cc2c(=O)c3ccccc3oc2nc1/C=C/N(C)C,–,–,–,–,19,–
O=C(NC(=S)Nc1ccc2oc(=O)ccc2c1)c1ccccc1F,–,–,–,–,24.6,–
CCC1=C(OC(=O)N(CC)CC)N2C(=O)OC(=NCC3CC3)[C@]2(C)[C@H]2C1=CC[C@H]1C(=O)N(c3ccccc3)C(=O)[C@H]12,·,·,–,·,·,·
N/C(=N\OC(=O)c1cccc([N+](=O)[O-])c1)c1ccccn1,–,–,–,–,36.6,114.2
COc1cccc(-c2nc(-c3ccc(Br)o3)no2)c1,–,–,–,–,54,108
CC(=O)c1ccccc1NCC(=O)Nc1ccc(C)cc1,–,–,–,–,30.4,60.8
Cc1cc(N2CCN(c3ccccc3)CC2)nc2ccccc12,–,–,–,–,–,–
CC[C@@]1(c2cccc(C)c2)C(=O)N(C(=O)OC)N1C(=O)OC,–,–,–,–,–,–
Nc1cnc(Nc2ccc(Br)cc2)nc1N,–,·,–,–,28,58
CC[C@H](C)[C@@H](NC(=O)O[C@@H]1C(=O)c2ccc(OC)cc2O[C@H]1c1cccc(C(F)(F)F)c1)C(=O)OC,·,·,–,·,·,·
O=C(COC(=O)c1cncc(Br)c1)Nc1ccc2c(c1)OCO2,–,–,–,–,–,–
COc1ccc(O)c(-c2cc(-c3ccccc3Cl)[nH]n2)c1,–,?,–,–,26,33
Cc1ccc(S(=O)(=O)CC(=O)Nc2nc(-c3ccccc3)cs2)cc1,–,–,–,–,–,–
Cn1c(O)c(C2=c3ccccc3=NC2=O)sc1=Nc1ccc(Cl)cc1,–,–,–,–,7.0,–
O=C(Cc1ccc(Nc2nc3ccc(Br)cc3[nH]2)cc1)NCCc1cccs1,–,–,–,–,15,–
CC(C)(C)c1ccc(C(=O)NCC(=O)N2CCCC2)cc1,–,–,–,–,25.5,–
Cc1nc(-c2ccc(C(=O)NCCO)cc2)cs1,–,–,–,–,37,–
O=C(NCc1cccc(C(F)(F)F)c1)c1ccc2c(c1)OCO2,–,–,–,–,10.2,–
COC(=O)c1ccc(/C=N/Nc2nc(-c3ccccc3)cs2)cc1,–,–,–,–,–,–
SMILES,Tb PYK inh,RE007 growth inh,Giardia FBPA inh,LmPK inhibitor,CHX counter,Shiga inhibitor
c1ccc2c(c1)SCc1c-2[nH]c2ccccc12,·,·,–,·,15.1,46.9
COc1ccccc1-c1nnc2n(CCc3ccccc3)c(=O)c3ccccc3n12,–,·,·,·,·,·
COc1cccc(N2CCN(c3ccc4nnc(CCC(=O)O)n4n3)CC2)c1,–,·,·,·,·,·
Cc1ccc(NC(=O)c2ccc3snnc3c2)cc1,–,–,–,–,18.1,–
CN(C)/C=N/C(=S)Nc1ccc(Cl)cc1Cl,–,–,–,–,57,74
Cc1ccc(NC(=S)Nc2ccc(C(C)C)cc2)cc1S(=O)(=O)N1CCCCCC1,–,–,–,–,28,82
COc1ccc(-c2cc(C(=O)O)c(C)o2)cc1OC,·,–[3.69 µM],–,?,–,–
O=C(CSc1nnc(-c2ccco2)o1)c1ccc([N+](=O)[O-])cc1,–,–,–,–,–,–
NC(=O)CSc1nc2sc(-c3ccccc3)cc2c(=O)n1N,–,–,–,–,26.3,–
CC(/C=N/NC(=O)c1ccco1)=C\c1ccccc1,–,?,–,–[11.5 µM],24.2,89.2
COc1cccc(C2=NOC(C(=O)NCc3ccco3)C2)c1 (centres undefined),–,–,–,–,–,–
Cc1ccc(Nc2cc(C)c3ccc(O)cc3n2)cc1C,–,–,?,–,43,83
O=C(Nc1cccc(Cl)c1)c1cc(S(=O)(=O)N2CCCc3ccccc32)ccc1F,–,·,·,·,·,·
Cc1ccc(C)c(NC(=O)Cn2c(=O)n(Cc3ccc4c(c3)OCO4)c(=O)c3oc4ccccc4c32)c1,–,·,·,·,·,·
CCOC(=O)c1ccc(NC(=S)Nc2cccc(N)n2)cc1,–,–,?,–,50,81
Brc1ccc(-c2cn3ccccc3n2)cc1,–,?,–,–,35,52
Cc1ccc(C)c(Nc2ncnc3nc[nH]c23)c1,–,–,–,–,–,–
CC(=O)c1cccc(NC(=O)c2cccc(S(=O)(=O)N(C)C)c2)c1,–,–,–,–,13,–
CCOC(=O)CCn1nc(-c2ccc(C)cc2)c2ccccc2c1=O,–,–,–,–,–,–
O=C(Nc1nc2c(s1)CCCC2)c1cccnc1,–,–,–,–,52,70
CC1CCN(S(=O)(=O)c2ccc3c(c2)oc(=O)n3CC(=O)N2CCCCC2)CC1,–,·,·,·,·,·
COc1ccc(Cn2ccnc2SCC(=O)NCc2ccccc2)cc1,–,·,·,·,·,·
CN(C)/C=N/c1c(C#N)cnn1-c1ccccc1,–,–,–,–,–,–
CCS(=O)(=O)N1CC(=O)N(c2ccc(Cl)cc2C)C(C)(C(=O)NC2CCCCC2)C1 (centres undefined),–[15.4 µM],·,·,·,·,·
CC1(C)Cc2c(c(N3CCOCC3)nc3sc(C(=O)Nc4ccc(Cl)cc4)c(N)c23)CO1,?,–,–,–,–,–
Cn1cc(C(=O)Nc2ccc(F)c(Cl)c2)cn1,–,–,–,–,–,–
COc1ccc(-n2nc(C(=O)NCC(=O)N3CCC(C)CC3)c3ccccc3c2=O)cc1Cl,–,–,–,–,–,49.2
O=C(NCCc1cccs1)C1CC(c2c(Cl)cccc2Cl)=NO1 (centres undefined),–,–,–,–,40,–
O=c1[nH]ncc(N/N=C/c2ccccc2)c1Cl,–,–,–,–,–,–
COc1ccccc1CNC(=O)CCc1c(C)c2cc3c(C)c(C)oc3cc2oc1=O,–,·,·,·,·,·

# Screening results as filed in PubChem BioAssay.
